In PubChem BioAssay (NCI):
“And” between values parts separate entries of the source, which are not always exact repeats. Equal entries are not always repeated. The panel holds about 83,000 compounds, 20% with a hit somewhere; the sample as a whole holds those more often.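 Assay: single dose, 48 h. Readout: percent growth (0 = no net growth; negative = cell death). Active: <10.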 Values without a mark were called inactive. The source made the active and inactive calls.

These molecules were tested on SN12C renal (assay: NCI-60 one-dose screen, 48 h (100 = growth as untreated, 0 = no growth, -100 = all killed)). Conditions: 10 µM unless noted.

**Q.** For `COc1ccc(-c2nc3ccccc3n2CC(=O)N=Nc2c(O)[nH]c3ccc(OC)cc23)cc1`, which growth is on record?
**A.** 58.7%

**Q.** How did the growth turn out when `COc1cc(NC(=O)C(C)C)ccc1C(=O)NC(=S)Nc1ccc(S(N)(=O)=O)cc1` was run?
**A.** 100%

**Q.** How did the growth turn out when `COc1cc(C2CC(c3cc(OC)c(OC)c(OC)c3)=Nc3c(N)nc(N)nc3N2)ccc1Oc1nc(Nc2ccc(F)cc2)nc(N(C)C)n1` (stereo not drawn) was run?
**A.** 78.5%

**Q.** `COc1ccc(C2=NN(C(=O)[C@H]3[C@@H](c4ccco4)c4sc(=O)[nH]c4S[C@@H]3C)C(c3ccc4ccccc4c3)C2)cc1` (stereo partly drawn) was tested. Which growth did it give?
**A.** 39%

**Q.** `O=C(CSc1nc2c(c(=O)[nH]1)CCCC2)Nc1ccccc1C(=O)O` was tested. Which growth did it give?
**A.** 93.3%

**Q.** How did the growth turn out when `O=C1c2cccc3c(N4CCN(c5ccccc5)CC4)ccc(c23)C(=O)N1c1cccc(-c2nn(-c3ccccc3)cc2-c2nc3ccccc3s2)c1` was run?
**A.** 103%

**Q.** Which growth does the source give for `N#CCc1nnc(NC(=O)c2ccc(-n3c(=O)[nH]c4ccccc4c3=O)cc2)s1` here?
**A.** 95.4%

**Q.** How did the growth turn out when `CCOC(=O)/C(F)=C/C1CC1C(c1ccccc1)c1ccccc1` (stereo not drawn) was run?
**A.** 98.8%

**Q.** Which growth does the source give for `Cc1ccc(S(=O)(=O)N(CCn2ccnc2[N+](=O)[O-])CCn2ccnc2[N+](=O)[O-])cc1` here?
**A.** 105%

**Q.** With `CC(C)(C)C(=O)c1c2c(c3ccc4c5ccccc5ccc4n13)C(=O)c1ccccc1C2=O` as the molecule, how does the growth read?
**A.** 99%

**Q.** How did the growth turn out when `O=C(N=Nc1c(O)[nH]c2ccc(Cl)cc12)c1ccc2nc(-c3ccc(Cl)cc3)[nH]c2c1` was run?
**A.** -10.4% (active)

**Q.** For `COc1ccc(NC(=O)Cn2c(/C=C/c3cccc(OC)c3)nc3ccccc3c2=O)cc1`, which growth is on record?
**A.** -24% (active)

**Q.** For `Cc1cccc(/C=C/c2ccc(NC(=S)NCCCCN(C)C)cc2)c1`, which growth is on record?
**A.** -84.5% (active)

**Q.** `Cc1ccc(C(=O)C[n+]2cccc3c4ccccc4ccc32)cc1` was tested. Which growth did it give?
**A.** 14.7%

**Q.** `c1ccc(CSc2nnc(-c3ccc4nc(-c5ccccc5)[nH]c4c3)o2)cc1` was tested. Which growth did it give?
**A.** -48.3% (active)

**Q.** How did the growth turn out when `O=C(Nc1ccc(-c2ccc3c(c2)NC(=O)/C3=C\c2ccc[nH]2)cc1)Nc1cccc(Cl)c1` was run?
**A.** 40.7%

**Q.** Which growth does the source give for `N#Cc1c(-c2ccc(F)cc2)nc(SCc2ccc(F)cc2)nc1N1CCNCC1` here?
**A.** -58.6% (active)

**Q.** With `Cc1cc(C2(c3cc(C)c(OCC(O)CNc4c(C)n(C)n(-c5ccccc5)c4=O)cc3C(C)C)OC(=O)c3ccccc32)c(C(C)C)cc1OCC(O)CNc1c(C)n(C)n(-c2ccccc2)c1=O` (stereo not drawn) as the molecule, how does the growth read?
**A.** 26.6%

**Q.** How did the growth turn out when `O=CNc1cccc(-n2cnc3cc(-c4ccc(O)cc4)ccc32)c1` was run?
**A.** 22.9%

**Q.** How did the growth turn out when `COc1ccc(S(=O)(=O)Nc2ccc(-c3ccc4c(c3)NC(=O)/C4=C\c3ccc[nH]3)cc2)cc1OC` was run?
**A.** -0.885% (active)

**Q.** For `CC(=O)Nc1cccc(-n2c(COc3ccc(Br)cc3)nc3ccccc32)c1`, which growth is on record?
**A.** 104% and 110%

**Q.** Which growth does the source give for `CCCCNC(=S)Nc1ccc(OCc2nc3ccc(Cl)cc3[nH]2)cc1` here?
**A.** 19.2%

**Q.** Which growth does the source give for `COc1ccc(OC)c(Cn2cc(C#N)c(N)c2C(=O)c2ccc(Br)cc2)c1` here?
**A.** 64.4%

**Q.** Which growth does the source give for `NCCCCn1c(SCCc2c[nH]c3ccccc23)nnc1-c1ccc2ccccc2n1` here?
**A.** -14.8% (active)

**Q.** With `COc1cc(CNC(=O)C[C@H](C)CCC=C(C)C)ccc1OCc1cn(-c2ccccc2Cl)nn1` as the molecule, how does the growth read?
**A.** 69.6%

**Q.** `NS(=O)(=O)c1ccc(N2N=C(c3ccc(NC(=O)Nc4ccccc4)cc3)CC2c2ccc(Br)cc2)cc1` (stereo not drawn) was tested. Which growth did it give?
**A.** -97.7% (active)

**Q.** How did the growth turn out when `COc1ccc(NC(=O)CSc2nnc(-c3ccc(-c4nc5ccc(Cl)cc5[nH]4)cc3)o2)cc1` was run?
**A.** 6.13% (active)

**Q.** How did the growth turn out when `CC1=C(C(=O)OCc2ccccc2)C(c2ccc(N(C)C)cc2)n2c(nc3ccccc32)N1` (stereo not drawn) was run?
**A.** 98.2%

**Q.** `NS(=O)(=O)c1ccc(Nc2nc(N/N=C/c3cc(Br)c(O)c(Br)c3)nc(Nc3ccccc3)n2)cc1` was tested. Which growth did it give?
**A.** 46.3%

**Q.** Which growth does the source give for `COc1cccc(NC(=O)c2ccc(NC(=O)CCl)s2)c1` here?
**A.** -14.4% (active)

**Q.** How did the growth turn out when `Cc1oc(-c2ccccc2)nc1CN[C@@H]1C[C@@H]2C[C@H]([C@H]1C)C2(C)C` was run?
**A.** 10.1%

**Q.** `C=CC(=O)Nc1ccc(C(=O)/C=C/c2ccc(N(C)C)cc2)c(O)c1` was tested. Which growth did it give?
**A.** 5.34% (active)

**Q.** For `COc1cc(/C=C/C(=O)c2cnn(-c3cc(=O)[nH]c4ccc(Cl)cc34)c2C)cc(OC)c1OC`, which growth is on record?
**A.** 0.0215% (active)

**Q.** How did the growth turn out when `COc1cc(C=O)ccc1Oc1nc(Nc2ccc(F)cc2)nc(N(C)C)n1` was run?
**A.** 92.2% and 58.5%

**Q.** How did the growth turn out when `Cn1cc(-c2cc3nc(-c4cn(C)c5ncccc45)cc(N)n3n2)c2cc(F)ccc21` was run?
**A.** 51.2%

**Q.** `Cc1ccccc1NC(=O)c1cccc(NC(=O)CCl)c1` was tested. Which growth did it give?
**A.** 15.4%

**Q.** How did the growth turn out when `FC(F)(F)c1cc2c(Cl)ncnc2n1CCN1CCCCC1` was run?
**A.** 59.7%

**Q.** With `Cn1cc(-c2cc(N)n3nc(-c4c[nH]c5ccc(Cl)cc45)cc3n2)c2cc(Br)cnc21` as the molecule, how does the growth read?
**A.** 42.5%
